# T1: NR1H3 204-447 Hormone_recep (domain begin residue: 204, domain end residue: 447), Q13133
# T1 chain: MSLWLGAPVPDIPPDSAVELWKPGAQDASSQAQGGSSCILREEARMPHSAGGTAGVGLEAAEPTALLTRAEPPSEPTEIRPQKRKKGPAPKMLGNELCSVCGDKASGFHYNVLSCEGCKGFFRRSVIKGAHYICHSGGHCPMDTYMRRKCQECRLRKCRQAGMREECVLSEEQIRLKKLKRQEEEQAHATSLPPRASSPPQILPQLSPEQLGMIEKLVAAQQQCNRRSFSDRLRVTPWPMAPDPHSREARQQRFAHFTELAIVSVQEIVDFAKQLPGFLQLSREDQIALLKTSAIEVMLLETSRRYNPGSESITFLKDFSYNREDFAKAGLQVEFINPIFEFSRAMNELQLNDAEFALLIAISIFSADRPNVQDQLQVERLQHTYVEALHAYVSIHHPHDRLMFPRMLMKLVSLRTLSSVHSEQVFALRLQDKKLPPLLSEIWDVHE
# T2: NR1D2 386-579 Hormone_recep (domain begin residue: 386, domain end residue: 579), Q14995
# T2 chain: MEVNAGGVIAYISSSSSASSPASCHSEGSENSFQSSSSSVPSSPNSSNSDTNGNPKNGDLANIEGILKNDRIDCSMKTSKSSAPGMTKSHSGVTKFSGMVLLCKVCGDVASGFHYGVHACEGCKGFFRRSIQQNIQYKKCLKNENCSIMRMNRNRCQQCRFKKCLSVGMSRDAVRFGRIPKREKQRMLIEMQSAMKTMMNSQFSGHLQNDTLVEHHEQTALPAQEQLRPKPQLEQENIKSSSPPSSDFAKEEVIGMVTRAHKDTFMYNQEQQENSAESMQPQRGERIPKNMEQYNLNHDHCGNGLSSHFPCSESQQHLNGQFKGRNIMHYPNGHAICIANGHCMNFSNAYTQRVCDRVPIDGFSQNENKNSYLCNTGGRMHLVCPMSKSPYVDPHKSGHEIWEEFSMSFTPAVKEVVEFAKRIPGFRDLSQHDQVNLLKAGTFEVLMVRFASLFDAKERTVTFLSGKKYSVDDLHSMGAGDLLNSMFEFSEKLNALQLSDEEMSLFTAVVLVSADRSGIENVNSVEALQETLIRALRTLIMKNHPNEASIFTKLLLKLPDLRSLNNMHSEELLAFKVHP
# T3: NFKBIA 70-282 EF-hand_6 (domain begin residue: 70, domain end residue: 282), P25963
# T3 chain: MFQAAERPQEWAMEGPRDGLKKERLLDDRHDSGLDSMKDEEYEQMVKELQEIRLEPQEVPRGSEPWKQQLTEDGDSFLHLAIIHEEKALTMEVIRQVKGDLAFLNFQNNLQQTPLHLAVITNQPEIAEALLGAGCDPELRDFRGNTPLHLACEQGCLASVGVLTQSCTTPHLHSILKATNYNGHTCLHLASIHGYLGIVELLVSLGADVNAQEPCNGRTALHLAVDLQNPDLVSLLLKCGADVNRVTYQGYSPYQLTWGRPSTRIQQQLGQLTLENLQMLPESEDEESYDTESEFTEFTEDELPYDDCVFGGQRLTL
# T4: NR1H4 256-474 Hormone_recep (domain begin residue: 256, domain end residue: 474), Q96RI1
# T4 chain: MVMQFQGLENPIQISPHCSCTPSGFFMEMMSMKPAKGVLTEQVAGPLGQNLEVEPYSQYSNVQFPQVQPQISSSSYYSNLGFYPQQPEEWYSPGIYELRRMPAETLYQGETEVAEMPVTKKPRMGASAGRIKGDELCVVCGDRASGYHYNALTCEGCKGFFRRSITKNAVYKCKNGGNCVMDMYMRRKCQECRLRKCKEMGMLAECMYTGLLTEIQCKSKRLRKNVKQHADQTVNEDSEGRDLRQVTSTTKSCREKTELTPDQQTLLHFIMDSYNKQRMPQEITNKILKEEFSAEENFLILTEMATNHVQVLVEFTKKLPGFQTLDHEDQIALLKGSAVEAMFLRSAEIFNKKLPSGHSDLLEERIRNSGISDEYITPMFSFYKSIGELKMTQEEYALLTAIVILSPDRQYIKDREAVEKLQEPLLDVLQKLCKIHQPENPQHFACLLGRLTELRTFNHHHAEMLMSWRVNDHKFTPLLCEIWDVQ
# T5: NR1H2 203-460 Hormone_recep (domain begin residue: 203, domain end residue: 460), P55055
# T5 chain: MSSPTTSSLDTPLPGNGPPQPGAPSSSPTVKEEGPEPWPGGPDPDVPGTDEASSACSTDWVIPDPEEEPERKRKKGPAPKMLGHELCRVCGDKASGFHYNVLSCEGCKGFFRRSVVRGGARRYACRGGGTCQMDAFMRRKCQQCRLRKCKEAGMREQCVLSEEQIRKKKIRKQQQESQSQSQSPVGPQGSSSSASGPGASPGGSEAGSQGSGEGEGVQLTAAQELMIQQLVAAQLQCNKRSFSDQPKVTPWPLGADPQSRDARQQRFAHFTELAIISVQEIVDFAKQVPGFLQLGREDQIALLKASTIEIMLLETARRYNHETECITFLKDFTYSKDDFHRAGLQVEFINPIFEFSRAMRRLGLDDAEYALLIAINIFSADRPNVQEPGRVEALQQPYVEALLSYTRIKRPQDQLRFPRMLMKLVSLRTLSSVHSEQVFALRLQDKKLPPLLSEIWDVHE
# T6: MYL6 4-151 EF-hand_6 (domain begin residue: 4, domain end residue: 151), P60660
# T6 chain: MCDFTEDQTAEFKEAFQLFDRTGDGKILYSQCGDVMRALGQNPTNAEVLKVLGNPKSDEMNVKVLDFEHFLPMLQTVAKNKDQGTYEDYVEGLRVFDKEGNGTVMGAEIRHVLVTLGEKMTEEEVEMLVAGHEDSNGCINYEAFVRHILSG
# T7: NR4A2 327-598 Hormone_recep (domain begin residue: 327, domain end residue: 598), P43354
# T7 chain: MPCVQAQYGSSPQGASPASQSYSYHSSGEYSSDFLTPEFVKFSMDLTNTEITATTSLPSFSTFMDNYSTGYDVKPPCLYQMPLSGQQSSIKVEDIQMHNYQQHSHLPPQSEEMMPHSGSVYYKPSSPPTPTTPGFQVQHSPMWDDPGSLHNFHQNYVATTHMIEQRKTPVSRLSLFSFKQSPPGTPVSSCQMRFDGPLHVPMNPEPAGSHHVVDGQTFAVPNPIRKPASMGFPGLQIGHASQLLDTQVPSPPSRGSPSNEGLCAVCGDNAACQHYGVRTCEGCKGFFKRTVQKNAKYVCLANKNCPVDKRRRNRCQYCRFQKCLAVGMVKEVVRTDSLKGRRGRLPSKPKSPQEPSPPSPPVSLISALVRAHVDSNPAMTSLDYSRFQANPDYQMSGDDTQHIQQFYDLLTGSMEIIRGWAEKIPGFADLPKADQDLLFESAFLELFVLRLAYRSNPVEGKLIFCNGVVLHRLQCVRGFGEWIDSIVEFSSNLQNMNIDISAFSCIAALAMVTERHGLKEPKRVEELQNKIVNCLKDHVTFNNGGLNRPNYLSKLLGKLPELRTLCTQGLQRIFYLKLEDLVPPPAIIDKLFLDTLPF
# B1: unnamed (peptide)
# chain: PMWDSVWDHLLTEPPE
# B2: unnamed (peptide)
# chain: YPEIAWLQQMMQSDSR
# B3: unnamed (peptide)
# chain: ENLTALIMAFFSETIQ
# B4: unnamed (peptide)
# chain: YFEMLEDDGVWTAPNW
# B5: unnamed (peptide)
# chain: PHGITDVWAQWFVEML
# B6: unnamed (peptide)
# chain: GDLEQHLMEWWTREVF
# B7: unnamed (peptide)
# chain: ESLWIIPSNAYWEQVM
# B8: unnamed (peptide)
# chain: WQDAWMQAMEQIYPPL
# B9: unnamed (peptide)
# chain: DQPPPSYSVLTPDVAL
# B10: unnamed (peptide)
# chain: DEWWMFYPQPMYDLWH
# B11: unnamed (peptide)
# chain: VDPDWWDWMMSQLDTN
# B12: unnamed (peptide)
# chain: VWPDIYPELQFLHMMY
# B13: unnamed (peptide)
# chain: EYYPEWDFLWRHMQEP
# B14: unnamed (peptide)
# chain: IFQYIVVQIGNTMYVI
# B15: unnamed (peptide)
# chain: QTMQRQWLDILLSLEL
# Experiments:
# Assay in all cases: phage ELISA signal ratio (GST-PRM binding over GST background); higher = stronger binding of peptide-phage to the PRM
# [1] = molecular target: MSH6 89-203 PWWP (domain begin residue: 89, domain end residue: 203), P52701
# Summary of the method: (§1)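 Each value is the phage ELISA signal on the glutathione S-transferase (GST)-domain fusion divided by the signal on GST alone. Human peptide recognition domains were expressed in 96-well plates, fused to the C-terminus of GST, and selected against an M13 phage library carrying randomized, cysteine-free, glycine-flanked hexadecapeptides on the gene-8 major coat protein. After five selection rounds, approximately 48 individual clones from rounds 4 and 5 were tested by phage ELISA, and positive clones were sequenced.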
# [2] = molecular target: T1, NR1H3 204-447 Hormone_recep (domain …
# Summary of the method: as §1
# [3] = molecular target: T2, NR1D2 386-579 Hormone_recep (domain …
# Summary of the method: as §1
# [4] = molecular target: T3, NFKBIA 70-282 EF-hand_6 (domain begin …
# Summary of the method: as §1
# [5] = molecular target: T4, NR1H4 256-474 Hormone_recep (domain …
# Summary of the method: as §1
# [6] = molecular target: T5, NR1H2 203-460 Hormone_recep (domain …
# Summary of the method: as §1
# [7] = molecular target: NR2E3 154-410 Hormone_recep (domain begin residue: 154, domain end residue: 410), Q9Y5X4
# Summary of the method: as §1
# [8] = molecular target: T6, MYL6 4-151 EF-hand_6 (domain begin …
# Summary of the method: as §1
# [9] = molecular target: T7, NR4A2 327-598 Hormone_recep (domain …
# Summary of the method: as §1
# Sequence of NR2E3 154-410 Hormone_recep (domain begin residue: 154, domain end residue: 410), Q9Y5X4 (Q9Y5X4 whole entry): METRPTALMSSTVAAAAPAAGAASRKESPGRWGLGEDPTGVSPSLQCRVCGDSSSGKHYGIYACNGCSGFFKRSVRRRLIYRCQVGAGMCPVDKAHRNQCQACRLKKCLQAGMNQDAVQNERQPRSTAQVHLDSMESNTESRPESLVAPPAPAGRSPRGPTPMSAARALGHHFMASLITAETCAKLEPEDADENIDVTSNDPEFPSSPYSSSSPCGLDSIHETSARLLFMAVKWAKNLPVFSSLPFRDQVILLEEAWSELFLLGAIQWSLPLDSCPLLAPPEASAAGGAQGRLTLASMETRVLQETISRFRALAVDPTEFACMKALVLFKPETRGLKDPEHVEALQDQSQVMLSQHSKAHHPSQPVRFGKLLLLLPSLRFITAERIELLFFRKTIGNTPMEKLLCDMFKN
# Sequence of MSH6 89-203 PWWP (domain begin residue: 89, domain end residue: 203), P52701 (P52701 whole entry, the tested form may be a part): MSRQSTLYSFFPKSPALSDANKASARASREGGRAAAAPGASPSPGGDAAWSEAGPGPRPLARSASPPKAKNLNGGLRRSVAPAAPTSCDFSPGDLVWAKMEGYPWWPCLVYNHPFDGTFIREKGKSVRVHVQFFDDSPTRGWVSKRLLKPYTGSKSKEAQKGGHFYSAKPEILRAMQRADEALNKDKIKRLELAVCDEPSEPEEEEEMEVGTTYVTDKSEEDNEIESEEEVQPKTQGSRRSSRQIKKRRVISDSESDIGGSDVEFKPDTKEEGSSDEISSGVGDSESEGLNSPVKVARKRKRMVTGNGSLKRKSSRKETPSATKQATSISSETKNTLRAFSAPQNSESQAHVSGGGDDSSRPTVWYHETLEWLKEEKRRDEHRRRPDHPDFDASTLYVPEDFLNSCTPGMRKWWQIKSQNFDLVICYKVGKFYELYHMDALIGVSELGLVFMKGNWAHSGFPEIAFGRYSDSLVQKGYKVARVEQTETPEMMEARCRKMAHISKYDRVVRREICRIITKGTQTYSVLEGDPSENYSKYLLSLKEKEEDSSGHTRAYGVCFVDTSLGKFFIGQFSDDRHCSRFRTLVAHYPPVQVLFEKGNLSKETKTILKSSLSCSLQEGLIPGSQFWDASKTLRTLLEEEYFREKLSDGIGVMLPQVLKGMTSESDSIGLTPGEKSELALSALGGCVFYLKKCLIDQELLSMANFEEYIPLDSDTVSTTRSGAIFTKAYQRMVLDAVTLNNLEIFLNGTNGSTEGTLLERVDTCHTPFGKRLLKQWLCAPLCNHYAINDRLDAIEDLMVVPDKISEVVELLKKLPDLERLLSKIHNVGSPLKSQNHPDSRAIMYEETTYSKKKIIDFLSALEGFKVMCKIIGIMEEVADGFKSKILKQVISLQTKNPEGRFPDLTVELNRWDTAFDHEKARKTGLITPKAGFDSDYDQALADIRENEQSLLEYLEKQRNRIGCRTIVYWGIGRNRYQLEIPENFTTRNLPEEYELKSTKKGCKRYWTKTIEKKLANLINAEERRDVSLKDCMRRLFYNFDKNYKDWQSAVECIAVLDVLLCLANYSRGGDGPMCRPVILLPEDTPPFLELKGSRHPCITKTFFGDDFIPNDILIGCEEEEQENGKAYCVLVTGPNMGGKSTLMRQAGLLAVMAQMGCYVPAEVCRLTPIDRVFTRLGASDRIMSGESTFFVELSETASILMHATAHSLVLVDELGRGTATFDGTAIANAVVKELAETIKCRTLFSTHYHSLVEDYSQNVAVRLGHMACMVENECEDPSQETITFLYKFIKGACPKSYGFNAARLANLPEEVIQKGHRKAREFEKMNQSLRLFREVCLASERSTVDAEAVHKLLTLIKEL
binder,measurement,setting,value
B1,phage ELISA signal ratio,[1],5.84
B2,phage ELISA signal ratio,[2],28.4
B3,phage ELISA signal ratio,[3],9.19
B4,phage ELISA signal ratio,[4],4.27
B5,phage ELISA signal ratio,[3],5.27
B6,phage ELISA signal ratio,[5],12.3
B7,phage ELISA signal ratio,[6],17.3
B8,phage ELISA signal ratio,[3],6.57
B9,phage ELISA signal ratio,[4],13.8
B10,phage ELISA signal ratio,[7],6.08
B11,phage ELISA signal ratio,[2],6.41
B12,phage ELISA signal ratio,[2],5.69
B13,phage ELISA signal ratio,[2],8.56
B14,phage ELISA signal ratio,[8],9.03
B15,phage ELISA signal ratio,[9],20.2
